# Assay outcomes (PubChem)
# Most compounds without a hit are left out; they make up all but 4.9% or so of the library.
# Calb FLC = C. albicans growth inhibition with fluconazole, primary screen, CaCi-2 strain, Alamar Blue fluorescence | actives 0.57% (n = 300,000) | growth inhibition, % (no concentration beside the values) | C. albicans CaCi-2 (fluconazole-resistant clinical isolate) + fluconazole, 48 h;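 active means growth inhibition above about 58% in most replicates, limit read from the data, passing the limit was not always enough; inconclusive means exactly half the replicates above a set limit; inactive means most replicates below a set limit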;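 further: all wells also contain fluconazole at 8 µg/ml as a sub-toxic cotreatment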
# CSC inhib = cancer stem cell viability inhibitors, primary screen, luminescence; cancer stem cell-like cells viability; inhibition, % at 7.5 µM; actives 1.1% (n = 300,000); AID 2717, 2010; in the data active means inhibition above about 75%; inconclusive means no clear call, values can overlap the other calls; tested in HMLE shEcad cells
# Beta cell apopt = inhibitors of cytokine-induced beta cell apoptosis, primary screen, luminescence | INS-1E cytokine-induced death, ATP luminescence, 48 h; percent of positive-control rescue, neutral wells zero | protection from apoptosis, % (test concentration not listed) | actives 0.8% (n = 300,000);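 active means Every replicate reaches about 75%, or at least half do and their mean reaches it too, limit read from the data; inconclusive means At least half of replicates reach the limit but their mean does not; inactive means Under half of replicates reach the limit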;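 further: higher means more ATP so stronger rescue from cytokine killing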
# Mdm2 MdmX PPI = inhibitors of human Mdm2-MdmX association, primary screen, cell-based, luminescence, split luciferase, SaOS-2, uHTS; Protein Mdm4 (Homo sapiens) + E3 ubiquitin-protein ligase Mdm2 (Homo sapiens), …; inhibition, % at 8 µM; SaOS-2 split-luciferase Mdm2/MdmX complementation; AID 485346, 2010; actives 3% (n = 330,000);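 active means inhibition of at least 50% at 8 µM in the primary screen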
# PP5 inh = PP5 phosphatase inhibitors, primary screen, biochemical, fluorescence. inhibition, % at 6.7 µM. actives 0.18% (n = 320,000). Serine/threonine-protein phosphatase 5 (Homo sapiens), P53041. purified PP5c, OMFP substrate fluorescence. AID 1987, 2009;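 active means inhibition above the campaign's mean inhibition across all tested compounds plus 3 SD, cut at about 9.5% in these data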
# PP1 inh = PP1-alpha phosphatase inhibitors, primary screen, counter-screen for PP5 inhibitor project, biochemical, fluorescence, OMFP substrate, single point; Serine/threonine-protein phosphatase PP1-alpha catalytic subunit (Homo sapiens), P62136; purified PP1alpha; inhibition, % at 6.7 µM; actives 0.9% (n = 320,000);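 active means inhibition above the mean inhibition of all tested compounds plus 3 SD, computed separately for each screening campaign, cut at about 15% in these data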
# Mdm2-MdmX conf = Mdm2-MdmX complex disruptors, retested hits, confirmation, luminescence, single concentration. shares compounds with Mdm2 MdmX PPI. Mdm2-MdmX binding, luminescent assay. inhibition, % at 8 µM. actives 55% (n = 10,000); in the data active means inhibition above about 40%
# FLuc counter = full-length luciferase signal inhibition, confirmation, counter-screen for Mdm2/MdmX interaction inhibitor project, cell-based, single concentration, SaOS-2; inhibition, % at 8 µM; SaOS-2 full-length luciferase counterscreen, luminescence; actives 77% (n = 6,200); shares compounds with Mdm2 MdmX PPI;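 active means mean inhibition at 8 µM reaching about 37%, which flags the compound as non-specific, limit read from the data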;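 further: p53-null SaOS-2 cells with luciferase driven by a doxycycline-inducible promoter; compound on cells about two nights before reading with doxycycline added after day one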
# A number is an active result; n = inactive; u = inconclusive; x = no result shown.
SMILES,Calb FLC,CSC inhib,Beta cell apopt,Mdm2 MdmX PPI,PP5 inh,PP1 inh,Mdm2-MdmX conf,FLuc counter
Cc1ccc(C)c(NC(=S)NC(NC(=O)Cc2cccc3ccccc23)C(Cl)(Cl)Cl)c1 (stereo not drawn),n,u,76,99,n,n,99,n
COc1ccc(/C=C/C(=O)Nc2ccc3nc4n(c(=O)c3c2)CCCC4)cc1,n,n,n,69.8,n,n,n,x
CN1C[C@H](C(=O)N[C@]2(C)O[C@@]3(O)[C@@H]4CCCN4C(=O)[C@H](Cc4ccccc4)N3C2=O)CC2c3cccc4[nH]cc(c34)C[C@H]21 (stereo partly drawn),x,n,n,n,n,n,x,x
Nc1ccc(C(=O)n2c3ccccc3c3ccccc32)cc1,n,n,n,60,n,n,57,63
COc1ccccc1/C=C1\SC(=S)N(CC(=O)Nc2nnc(C)s2)C1=O,u,96,98,94,n,n,n,x
C=CCOc1ccccc1C(=O)/C=C1/C(=O)Nc2ccccc21,n,n,n,78,n,n,n,x
COc1ccc(/C=C2\SC(=S)N(CCC(=O)NCCCN3CCOCC3)C2=O)cc1,n,n,n,n,n,n,x,x
COc1ccc(-n2nc(C(=O)NCC(=O)Nc3cc(OC)c(OC)c(OC)c3)c3ccccc3c2=O)cc1Cl,n,n,n,70.3,n,n,73.2,80.6
CCCCn1c(N)c(N(CC)C(=O)CCc2ccccc2)c(=O)[nH]c1=O,n,n,n,n,n,n,x,x
CC(=O)Nc1nnc(SCc2ccc(C(=O)Nc3ccccc3F)cc2)s1,u,n,n,n,n,n,x,x
CCC(=O)Nc1ccc(Nc2nc(C)c([N+](=O)[O-])c(Nc3ccc(NC(=O)CC)cc3)n2)cc1,n,n,x,64,n,n,74,80
Cc1cccc2c(C(=O)N3CCCCC3)cc(-c3ccccc3)nc12,n,n,n,n,n,n,x,x
O=C(NC1CCCC1)c1sc(=S)n2c1[nH]c(=O)c1ccccc12,n,n,n,57,n,n,n,x
O=C(CN(CC1CCCO1)C(=O)CNS(=O)(=O)c1ccc(F)cc1)NC1CCCC1 (stereo not drawn),n,n,n,n,n,n,x,x
O=C1N(CN2CCN(Cc3ccccc3)CC2)c2ccccc2C12OCCCO2,n,n,n,n,n,n,x,x
O=C(/C=C/c1ccco1)NC(=S)Nc1nc(-c2ccc(Cl)cc2)cs1,n,x,n,61,n,n,54,67
Cc1nc2ccccc2n1CCOc1ccccc1,n,n,n,n,n,n,x,x
Cc1c(C(=O)NCC2CCCO2)cccc1[N+](=O)[O-] (stereo not drawn),n,n,n,n,n,n,x,x
COC(=O)[C@@]12CCCCN1[C@H](c1ccc(-c3ccc(Cl)c(Cl)c3)cc1)[C@H]1C(=O)N(C)C(=O)[C@H]12,x,x,n,67,x,x,n,x
COc1ccc(C(=O)NCc2nnc(SCC(=O)c3ccc(F)cc3)n2C)cc1OC,n,n,x,n,n,n,x,x
NC(=O)c1ccc(Nc2ccc([N+](=O)[O-])cc2[N+](=O)[O-])cc1,n,n,n,n,n,n,x,x
COC(=O)c1sc(-c2ccccc2)cc1NC(=O)c1ccc(OC)cc1,n,n,n,75,n,n,n,x
CC(C)n1c(SCC(=O)NCc2ccco2)nnc1C1CC1,n,n,n,n,n,n,x,x
CCCCCc1cc(=O)oc2c(C(CCN(CC)CC)c3cc(OC)c(OC)c(OC)c3)c(OC)cc(OC)c12 (stereo not drawn),n,107,n,100,n,n,n,n
COc1ccc(/C=C/C(=O)c2ccc([N+](=O)[O-])o2)cc1,n,u,127,100,n,n,68,42
COc1ccc(-c2csc(/C(C#N)=C/Nc3ccc4c(c3)OCCO4)n2)cc1,n,n,n,52,n,n,n,x
CCC(C)(C)C1CCC2(CC1)NC(=O)N(CC(=O)N1CCN(S(=O)(=O)c3cc(C)ccc3C)CC1)C2=O (stereo not drawn),n,n,n,82,n,n,n,89
CCOC(=O)c1c(NC(=O)CN2CCN(C(=O)c3ccco3)CC2)sc2c1CCCC2,103,n,n,56,n,n,n,x
